Reference: the supplement of paper PMC8728848
The full list was thinned out, with the strongest signals kept by preference.

What was measured:
Test in all cases: glycan array binding signal (z-score within array); higher = stronger binding
Settings in all cases: glycan notation: IUPAC condensed, linker removed
[1] = target: Fuc(a1-2)Gal(b1-3)GlcNAc(b1-2)Man(a1-3)[Fuc(a1-2)Gal(b1-3)GlcNAc(b1-2)Man(a1-6)]Man(b1-4)GlcNAc(b1-4)[Fuc(a1-6)]GlcNAc
Procedure, shortened: (§1)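 The binding signal is a Z-score computed within each array and averaged over linkers. Arrays of the same protein sequence at different concentrations or buffers were also averaged together. Data originate from 3228 arrays in the Consortium for Functional Glycomics database, kept only where the protein sequence was available.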

[2] = target: Fuc(a1-2)Gal(b1-3)GlcNAc(b1-3)[Gal(b1-4)GlcNAc(b1-6)]Gal(b1-4)Glc
Procedure, shortened: as §1

[3] = target: Fuc(a1-2)[Gal(a1-3)]Gal(b1-4)GlcNAc(b1-3)[Fuc(a1-2)[Gal(a1-3)]Gal(b1-4)GlcNAc(b1-6)]GalNAc
Procedure, shortened: as §1

[4] = target: Fuc(a1-2)[GalNAc(a1-3)]Gal(b1-3)GlcNAc(b1-3)GalNAc
Procedure, shortened: as §1

[5] = target: Fuc(a1-2)[GalNAc(a1-3)]Gal(b1-4)GlcNAc(b1-3)Gal(b1-4)GlcNAc(b1-3)Gal(b1-4)GlcNAc
Procedure, shortened: as §1

[6] = target: Fuc(a1-3)[Gal(b1-4)]GlcNAc(b1-2)Man
Procedure, shortened: as §1

Fuc(a1-4)GlcNAc = target: Fuc(a1-4)GlcNAc
Procedure, shortened: as §1

[7] = target: Gal(a1-3)[Gal(a1-4)]Gal(b1-4)GlcNAc
Procedure, shortened: as §1

Gal(a1-4)Gal(b1-4)GlcNAc = target: Gal(a1-4)Gal(b1-4)GlcNAc
Procedure, shortened: as §1

Gal(a1-6)Glc = target: Gal(a1-6)Glc
Procedure, shortened: as §1

Gal(b1-2)Gal = target: Gal(b1-2)Gal
Procedure, shortened: as §1

Gal(b1-3)GlcNAc = target: Gal(b1-3)GlcNAc
Procedure, shortened: as §1

[8] = target: Gal(b1-3)GlcNAc(a1-3)Gal(b1-4)GlcNAc
Procedure, shortened: as §1

Gal(b1-3)GlcNAc(b1-2)Man = target: Gal(b1-3)GlcNAc(b1-2)Man
Procedure, shortened: as §1

[9] = target: Gal(b1-3)GlcNAc(b1-3)Gal(b1-4)Glc
Procedure, shortened: as §1

[10] = target: Gal(b1-3)GlcNAc(b1-3)GalNAc
Procedure, shortened: as §1

[11] = target: Gal(b1-4)GlcNAc(b1-2)[Gal(b1-4)GlcNAc(b1-6)]Man(a1-6)[GlcNAc(b1-4)][Gal(b1-4)GlcNAc(b1-2)Man(a1-3)]Man(b1-4)GlcNAc(b1-4)GlcNAc
Procedure, shortened: as §1

[12] = target: Gal(b1-4)GlcNAc(b1-3)Gal(b1-4)GlcNAc(b1-3)Gal(b1-4)GlcNAc(b1-2)Man(a1-3)[Gal(b1-4)GlcNAc(b1-3)Gal(b1-4)GlcNAc(b1-3)Gal(b1-4)GlcNAc(b1-2)Man(a1-6)]Man(b1-4)GlcNAc(b1-4)[Fuc(a1-6)]GlcNAc
Procedure, shortened: as §1

[13] = target: Gal(b1-4)GlcNAc(b1-3)Gal(b1-4)GlcNAc(b1-3)Gal(b1-4)GlcNAc(b1-3)Gal(b1-4)GlcNAc(b1-3)Gal(b1-4)GlcNAc(b1-2)[Gal(b1-4)GlcNAc(b1-3)Gal(b1-4)GlcNAc(b1-3)Gal(b1-4)GlcNAc(b1-3)Gal(b1-4)GlcNAc(b1-3)Gal(b1-4)GlcNAc(b1-6)]Man(a1-6)[Gal(b1-4)GlcNAc(b1-3)Gal(b1-4)GlcNAc(b1-3)Gal(b1-4)GlcNAc(b1-3)Gal(b1-4)GlcNAc(b1-3)Gal(b1-4)GlcNAc(b1-2)Man(a1-3)]Man(b1-4)GlcNAc(b1-4)[Fuc(a1-6)]GlcNAc
Procedure, shortened: as §1

Gal3S(b1-3)GalNAc = target: Gal3S(b1-3)GalNAc
Procedure, shortened: as §1

Gal3S(b1-4)Glc = target: Gal3S(b1-4)Glc
Procedure, shortened: as §1

Gal3S4S(b1-4)GlcNAc = target: Gal3S4S(b1-4)GlcNAc
Procedure, shortened: as §1

GalNAc(a1-3)GalNAc = target: GalNAc(a1-3)GalNAc
Procedure, shortened: as §1

GalNAc(b1-4)GlcNAc = target: GalNAc(b1-4)GlcNAc
Procedure, shortened: as §1

[14] = target: GalNAc(b1-4)GlcNAc(b1-2)Man(a1-3)[GalNAc(b1-4)GlcNAc(b1-2)Man(a1-6)]Man(b1-4)GlcNAc(b1-4)GlcNAc
Procedure, shortened: as §1

GlcA(b1-3)GlcNAc = target: GlcA(b1-3)GlcNAc
Procedure, shortened: as §1

[15] = target: GlcNAc(a1-4)Gal(b1-4)GlcNAc(b1-3)Gal(b1-4)Glc
Procedure, shortened: as §1

[16] = target: GlcNAc(b1-2)Man(a1-3)[GlcNAc(b1-4)][GlcNAc(b1-2)Man(a1-6)]Man(b1-4)GlcNAc(b1-4)[Fuc(a1-6)]GlcNAc
Procedure, shortened: as §1

[17] = target: GlcNAc(b1-2)[GlcNAc(b1-4)]Man(a1-3)[GlcNAc(b1-4)][GlcNAc(b1-2)Man(a1-6)]Man(b1-4)GlcNAc(b1-4)GlcNAc
Procedure, shortened: as §1

[18] = target: GlcNAc(b1-2)[GlcNAc(b1-4)]Man(a1-3)[GlcNAc(b1-4)][GlcNAc(b1-2)[GlcNAc(b1-6)]Man(a1-6)]Man(b1-4)GlcNAc(b1-4)GlcNAc
Procedure, shortened: as §1

[19] = target: GlcNAc(b1-3)Gal(b1-4)GlcNAc(b1-2)Man(a1-3)[GlcNAc(b1-3)Gal(b1-4)GlcNAc(b1-2)Man(a1-6)]Man(b1-4)GlcNAc(b1-4)[Fuc(a1-6)]GlcNAc
Procedure, shortened: as §1

[20] = target: GlcNAc(b1-3)Gal(b1-4)GlcNAc(b1-3)[GlcNAc(b1-3)Gal(b1-4)GlcNAc(b1-3)]GalNAc
Procedure, shortened: as §1

GlcNAc(b1-3)Man = target: GlcNAc(b1-3)Man
Procedure, shortened: as §1

[21] = target: GlcNAc(b1-4)GlcNAc(b1-4)GlcNAc(b1-4)GlcNAc(b1-4)GlcNAc
Procedure, shortened: as §1

[22] = target: Man(a1-2)Man(a1-2)Man(a1-3)Man
Procedure, shortened: as §1

[23] = target: Neu5Ac(a2-3)Gal(b1-3)GalNAc
Procedure, shortened: as §1

Neu5Ac(a2-3)Gal(b1-4)Glc = target: Neu5Ac(a2-3)Gal(b1-4)Glc
Procedure, shortened: as §1

[24] = target: Neu5Ac(a2-3)Gal(b1-4)GlcNAc(b1-3)Gal(b1-3)GlcNAc
Procedure, shortened: as §1

[25] = target: Neu5Ac(a2-3)Gal(b1-4)GlcNAc(b1-3)Gal(b1-4)GlcNAc(b1-3)GalNAc
Procedure, shortened: as §1

[26] = target: Neu5Ac(a2-3)Gal(b1-4)[Fuc(a1-3)]GlcNAc(b1-3)GalNAc
Procedure, shortened: as §1

Neu5Ac(a2-3)GalNAc = target: Neu5Ac(a2-3)GalNAc
Procedure, shortened: as §1

Neu5Ac(a2-6)GalNAc = target: Neu5Ac(a2-6)GalNAc
Procedure, shortened: as §1

[27] = target: Neu5Ac(a2-8)Neu5Ac(a2-3)[Gal(b1-3)GalNAc(b1-4)]Gal(b1-4)Glc
Procedure, shortened: as §1

[28] = target: Neu5Ac(a2-8)Neu5Gc(a2-3)Gal(b1-4)GlcNAc
Procedure, shortened: as §1

[29] = target: Neu5Gc(a2-3)Gal(b1-3)[Fuc(a1-4)]GlcNAc
Procedure, shortened: as §1

B1: SP15308A-bot-339-19-339 (Bacteroides ovatus) (protein)
chain: ACNNEWEDEQYEQYISFKSPIPAGGEGVTDIYVRYKEDGKVTYRLPIVVSGSTTNTLDREVHIAVDKDTLETLNIERFSIHRPGLWYTALEEDKYDFPKTVHISAGSSVEQLNIDFNLQGIDMLEKWVLPLTIVDDPSYNYKSHPRKNYAKALLRVIPFNNYSGSYTSSAMKVYTYINGKPDTNARTANKRTGYVINDNTVFFYAGLISEDLDKEVREKYKINVHFNEDGTLHMEQGDPTNKMKFELIGTPTYSKTSVMDATRPYLERRYVQIMFEYDFEDFSYGGNGVDVIPIKYKVEGSMTLQRNINTQIPDEDQQIEW
Q: For B1, which “glycan array binding signal (z-score)” value [1] is on record?
A: Its value is 0.285.

Q: And the “glycan array binding signal (z-score)” value [2]?
A: Its value is -0.461.

Q: And the “glycan array binding signal (z-score)” value [3]?
A: The value was 8.34.

Q: What about the “glycan array binding signal (z-score)” value [4] of the same binder?
A: Its value is 0.521.

Q: And the “glycan array binding signal (z-score)” value [5]?
A: Its value is 0.178.

Q: And the “glycan array binding signal (z-score)” value [6]?
A: Its value is 0.187.

Q: What about the “glycan array binding signal (z-score)” value (Fuc(a1-4)GlcNAc) of the same binder?
A: The value was 19.1.

Q: And the “glycan array binding signal (z-score)” value [7]?
A: Its value is 1.28.

Q: What about the “glycan array binding signal (z-score)” value (Gal(a1-4)Gal(b1-4)GlcNAc) of the same binder?
A: The value was 0.261.

Q: What about the “glycan array binding signal (z-score)” value (Gal(a1-6)Glc) of the same binder?
A: Its value is 0.432.

Q: What about the “glycan array binding signal (z-score)” value (Gal(b1-2)Gal) of the same binder?
A: Its value is 0.055.

Q: What about the “glycan array binding signal (z-score)” value (Gal(b1-3)GlcNAc) of the same binder?
A: Its value is 0.061.

Q: What about the “glycan array binding signal (z-score)” value [8] of the same binder?
A: Its value is 0.217.

Q: And the “glycan array binding signal (z-score)” value (Gal(b1-3)GlcNAc(b1-2)Man)?
A: The value was 2.76.

Q: And the “glycan array binding signal (z-score)” value [9]?
A: Its value is -0.437.

Q: And the “glycan array binding signal (z-score)” value [10]?
A: The value was 0.029.

Q: What about the “glycan array binding signal (z-score)” value [11] of the same binder?
A: Its value is -0.304.

Q: And the “glycan array binding signal (z-score)” value [12]?
A: The value was 2.77.

Q: What about the “glycan array binding signal (z-score)” value [13] of the same binder?
A: Its value is 0.968.

Q: What about the “glycan array binding signal (z-score)” value (Gal3S(b1-3)GalNAc) of the same binder?
A: Its value is 0.97.

Q: What about the “glycan array binding signal (z-score)” value (Gal3S(b1-4)Glc) of the same binder?
A: Its value is 0.257.

Q: And the “glycan array binding signal (z-score)” value (Gal3S4S(b1-4)GlcNAc)?
A: Its value is 0.201.

Q: And the “glycan array binding signal (z-score)” value (GalNAc(a1-3)GalNAc)?
A: Its value is 1.35.

Q: And the “glycan array binding signal (z-score)” value (GalNAc(b1-4)GlcNAc)?
A: Its value is 1.18.

Q: And the “glycan array binding signal (z-score)” value [14]?
A: Its value is 1.54.

Q: What about the “glycan array binding signal (z-score)” value (GlcA(b1-3)GlcNAc) of the same binder?
A: The value was -0.486.

Q: What about the “glycan array binding signal (z-score)” value [15] of the same binder?
A: Its value is 0.185.

Q: And the “glycan array binding signal (z-score)” value [16]?
A: The value was -0.474.

Q: And the “glycan array binding signal (z-score)” value [17]?
A: Its value is 1.11.

Q: And the “glycan array binding signal (z-score)” value [18]?
A: Its value is -0.391.

Q: And the “glycan array binding signal (z-score)” value [19]?
A: The value was 0.083.

Q: What about the “glycan array binding signal (z-score)” value [20] of the same binder?
A: Its value is 0.148.

Q: And the “glycan array binding signal (z-score)” value (GlcNAc(b1-3)Man)?
A: The value was -0.188.

Q: And the “glycan array binding signal (z-score)” value [21]?
A: Its value is -0.452.

Q: What about the “glycan array binding signal (z-score)” value [22] of the same binder?
A: Its value is -0.468.

Q: And the “glycan array binding signal (z-score)” value [23]?
A: The value was 1.94.

Q: And the “glycan array binding signal (z-score)” value (Neu5Ac(a2-3)Gal(b1-4)Glc)?
A: Its value is 0.997.

Q: And the “glycan array binding signal (z-score)” value [24]?
A: Its value is 0.117.

Q: And the “glycan array binding signal (z-score)” value [25]?
A: Its value is -0.51.

Q: What about the “glycan array binding signal (z-score)” value [26] of the same binder?
A: Its value is 1.76.

Q: And the “glycan array binding signal (z-score)” value (Neu5Ac(a2-3)GalNAc)?
A: Its value is 0.234.

Q: And the “glycan array binding signal (z-score)” value (Neu5Ac(a2-6)GalNAc)?
A: The value was -0.36.

Q: And the “glycan array binding signal (z-score)” value [27]?
A: Its value is -0.083.

Q: And the “glycan array binding signal (z-score)” value [28]?
A: The value was -0.21.

Q: What about the “glycan array binding signal (z-score)” value [29] of the same binder?
A: The value was -0.412.
